Measured values reported in PubChem BioAssay (EPA / NIEHS).
“And” between values parts separate entries of the source, which are not always exact repeats. Equal entries are not always repeated. Results filed as inconclusive are left out. A structure can be active in one record and inactive in another. The source made the active and inactive calls. Rule for the calls, unless noted: active = hit-call score of the fitted dose curve at least 0.9, where 1 is the maximum; inactive = score below 0.9.

How the values were obtained:
[1] = read-out: Interleukin-8 (IL8), CXCL8 (gene 3576); test: BSK_3C_IL8: BioMAP Diversity Plus: 3C Assay for Interleukin-8 (IL8) Biomarker Activity (AID 2283020); conditions: primary human endothelial cells (HUVEC); actives raise or lower the signal
Procedure, shortened: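 Primary human umbilical vein endothelial cells (3C system) were exposed to test chemical for 24 h, then IL-8 was quantified by ELISA. Responses were fitted bidirectionally against DMSO vehicle as baseline.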

[2] = read-out: Monokine induced gamma interferon (MIG), CXCL9 (gene 4283); test: BSK_3C_MIG: BioMAP Diversity Plus: 3C Assay for Monokine induced gamma interferon (MIG) Biomarker Activity (AID 2283021); conditions: primary human endothelial cells (HUVEC); actives raise or lower the signal;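 for AC50: MIG protein level measured by immunoassay in the treated endothelial cultures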
Procedure, shortened: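 Primary human umbilical vein endothelial cells in the 3C system were exposed to chemical for 24 h, after which MIG was quantified by ELISA. Activity was fitted bidirectionally against DMSO as negative control and baseline.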

[3] = target: human Vitamin D Receptor (VDR), VDR (gene 7421) (UniProt P11473); test: ATG_VDR_TRANS: Attagene TRANS-FACTORIAL HepG2 Assay for human Vitamin D Receptor (VDR) (AID 2283022; active = hit-call score of the fitted dose curve at least 0.9, where 1 is the maximum)
Chain of human Vitamin D Receptor (VDR), VDR (gene 7421) (P11473 whole entry, looked up, the tested form may be a part): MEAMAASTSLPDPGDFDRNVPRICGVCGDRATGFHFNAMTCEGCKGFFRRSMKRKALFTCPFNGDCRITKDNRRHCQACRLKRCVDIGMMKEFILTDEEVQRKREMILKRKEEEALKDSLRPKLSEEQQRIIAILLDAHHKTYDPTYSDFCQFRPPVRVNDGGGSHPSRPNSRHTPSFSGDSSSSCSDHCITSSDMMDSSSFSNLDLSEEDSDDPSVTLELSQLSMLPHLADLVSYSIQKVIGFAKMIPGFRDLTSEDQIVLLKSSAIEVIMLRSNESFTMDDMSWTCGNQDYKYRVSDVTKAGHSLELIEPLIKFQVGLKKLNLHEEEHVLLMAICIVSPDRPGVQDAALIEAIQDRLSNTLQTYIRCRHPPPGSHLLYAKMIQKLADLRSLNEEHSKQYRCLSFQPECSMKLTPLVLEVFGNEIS
Procedure, shortened: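 HepG2 cells were transiently transfected with GAL4-UAS reporter units and a chimeric VDR-Gal4 construct, then dosed for 24 hours. Reporter mRNA was quantified by RT-PCR, fluorescent labeling, HpaI digestion and capillary electrophoresis; gain of signal analysed vs DMSO.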

[4] = BSK_3C_SRB: Viability Assessment in the BioMAP Diversity Plus: 3C Assay (AID 2283023); conditions: primary human endothelial cells (HUVEC);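 note: fitted both ways against DMSO so a hit may be signal rise or drop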
Procedure, shortened: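 Human umbilical vein endothelial cells in the 3C system, treated 24 h. Total protein measured by 0.1% sulforhodamine B staining after 10% TCA fixation, read at 560 nm; bidirectional fit versus DMSO.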

[5] = read-out: Matrix Metallopeptidase 1 (MMP1), MMP1 (gene 4312); test: BSK_BE3C_MMP1: BioMAP Diversity Plus: BE3C Assay for Matrix Metallopeptidase 1 (MMP1) Biomarker Activity (AID 2283024); conditions: primary human bronchial epithelial cells; actives raise or lower the signal
Procedure, shortened: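 Primary human bronchial epithelial cells were dosed with test chemicals, and MMP1 levels were measured by ELISA 24 h later. Data were fitted bidirectionally against DMSO as the negative control and activity baseline.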

[6] = BSK_3C_Vis: BioMAP Diversity Plus: 3C Assay for Morphology Visualization (AID 2283025); conditions: primary human endothelial cells (HUVEC);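 note: fitted both ways so gain or loss versus DMSO counts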
Procedure, shortened: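 Human umbilical vein endothelial cells in the 3C system were imaged by light microscopy 24 h after chemical dosing to record cell morphology. Activity was fitted bidirectionally against DMSO as negative control and baseline; the endpoint serves as a background control.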

[7] = read-out: Pselectin, SELP (gene 6403); test: BSK_4H_Pselectin: BioMAP Diversity Plus: 4H Assay for Pselectin Biomarker Activity (AID 2283026); conditions: primary human endothelial cells (HUVEC); actives raise or lower the signal
Procedure, shortened: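 Primary human umbilical vein endothelial cells were exposed to test chemical for 24 h, then cell-surface P-selectin was quantified by ELISA. Activity was fitted bidirectionally against DMSO as negative control and baseline.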

[8] = BSK_4H_SRB: Viability Assessment in the BioMAP Diversity Plus: 4H Assay (AID 2283027); conditions: primary human endothelial cells (HUVEC);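 note: cells exposed to compound for 24 h before staining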;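 for AC50: curves fitted both ways versus DMSO so AC50 may be loss or gain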
Procedure, shortened: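 Human umbilical vein endothelial cells were dosed with chemical and, after 24 h, fixed with 10% TCA, stained with 0.1% sulforhodamine B, and read at 560 nm to give total protein as a cytotoxicity measure. Bidirectional fitting relative to DMSO control.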

[9] = BSK_BE3C_SRB: Viability Assessment in the BioMAP Diversity Plus: BE3C Assay (AID 2283028); conditions: primary human bronchial epithelial cells;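 for AC50: fitted both ways so AC50 may mark signal gain or loss versus DMSO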
Procedure, shortened: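 Human bronchial epithelial primary cells in confluent culture, 24 h after chemical dosing; total protein by 0.1% SRB staining after 10% TCA fixation, read at 560 nm. Bidirectional fitting versus DMSO baseline.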

[10] = read-out: Thrombomodulin, THBD (gene 7056); test: BSK_3C_Thrombomodulin: BioMAP Diversity Plus: 3C Assay for Thrombomodulin Biomarker Activity (AID 2283029); conditions: primary human endothelial cells (HUVEC); actives raise or lower the signal
Procedure, shortened: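 Primary human umbilical vein endothelial cells (3C system) were exposed to chemical for 24 h, then thrombomodulin levels were measured by ELISA. Activity was fitted bidirectionally against the DMSO negative control as baseline.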

[11] = read-out: Urokinase-type plasminogen activator receptor (uPAR), PLAUR (gene 5329); test: BSK_4H_uPAR: BioMAP Diversity Plus: 4H Assay for Urokinase-type plasminogen activator receptor (uPAR) Biomarker Activity (AID 2283030); conditions: primary human endothelial cells (HUVEC); actives raise or lower the signal
Procedure, shortened: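 Human umbilical vein endothelial cells in the 4H system, 24 h after chemical dosing. Cell-surface uPAR measured by ELISA, fitted in both directions versus DMSO; cytotoxicity checked by SRB total protein in parallel cultures.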

[12] = read-out: Vascular endothelial growth factor receptor 2 (Homo sapiens) (UniProt P35968); test: BSK_4H_VEGFRII: BioMAP Diversity Plus: 4H Assay for Vascular endothelial growth factor receptor 2 (VEGFR2) Biomarker Activity (AID 2283031); conditions: primary human endothelial cells (HUVEC); actives raise or lower the signal;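 for AC50: cell-surface VEGFR2 protein level quantified by ELISA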
Procedure, shortened: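 Primary human umbilical vein endothelial cells (4H system), 24 h exposure; cell-surface VEGFR2 measured by ELISA. Bidirectional fitting versus DMSO; cytotoxicity checked in parallel by SRB total-protein staining.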

[13] = read-out: Human Leukocyte Antigen - DR isotype (HLADR), HLA-DRA (gene 3122); test: BSK_BE3C_HLADR: BioMAP Diversity Plus: BE3C Assay for Human Leukocyte Antigen - DR isotype (HLADR) Biomarker Activity (AID 2283032); conditions: primary human bronchial epithelial cells; actives raise or lower the signal
Procedure, shortened: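 Human primary bronchial epithelial cells in the BE3C system were exposed to chemicals for 24 h, after which HLA-DR levels were quantified by ELISA. Activity was fitted bidirectionally, gain or loss of signal, against DMSO as negative control and baseline.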

[14] = read-out: Vascular cell adhesion molecule 1 (VCAM1), VCAM1 (gene 7412); test: BSK_4H_VCAM1: BioMAP Diversity Plus: 4H Assay for Vascular cell adhesion molecule 1 (VCAM1) Biomarker Activity (AID 2283033); conditions: primary human endothelial cells (HUVEC); actives raise or lower the signal
Procedure, shortened: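 Primary human umbilical vein endothelial cells were exposed to chemicals for 24 h, after which VCAM-1 was quantified by ELISA. Responses were fitted bidirectionally against DMSO as negative control and activity baseline.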

[15] = read-out: Interferon-gamma inducible Protein 10 (IP10), CXCL10 (gene 3627); test: BSK_BE3C_IP10: BioMAP Diversity Plus: BE3C Assay for Interferon-gamma inducible Protein 10 (IP10) Biomarker Activity (AID 2283034); conditions: primary human bronchial epithelial cells; actives raise or lower the signal
Procedure, shortened: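 Human primary bronchial epithelial cells were exposed to chemicals for 24 hours, after which IP-10 levels were measured by ELISA. Data were fitted bidirectionally against DMSO, which served as the negative control and activity baseline.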

[16] = read-out: Monokine induced gamma interferon (MIG), CXCL9 (gene 4283); test: BSK_BE3C_MIG: BioMAP Diversity Plus: BE3C Assay for Monokine induced gamma interferon (MIG) Biomarker Activity (AID 2283035); conditions: primary human bronchial epithelial cells; actives raise or lower the signal
Procedure, shortened: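 ELISA read-out of MIG in human lung bronchial epithelial primary cultures, 24 h post-dosing. Bidirectional curve fit vs DMSO baseline.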

[17] = read-out: Transforming growth factor beta 1 (TGFb1), TGFB1 (gene 7040); test: BSK_BE3C_TGFb1: BioMAP Diversity Plus: BE3C Assay for Transforming growth factor beta 1 (TGFb1) Biomarker Activity (AID 2283036); conditions: primary human bronchial epithelial cells; actives raise or lower the signal
Procedure, shortened: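 Human primary bronchial epithelial cells (BE3C system) were dosed with chemical and TGF-b1 levels measured by ELISA at 24 h. Activity was fitted bidirectionally relative to DMSO negative control as baseline.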

[18] = read-out: Plasminogen activator inhibitor-1 (PAI1), SERPINE1 (gene 5054); test: BSK_BE3C_PAI1: BioMAP Diversity Plus: BE3C Assay for Plasminogen activator inhibitor-1 (PAI1) Biomarker Activity (AID 2283037); conditions: primary human bronchial epithelial cells; actives raise or lower the signal
Procedure, shortened: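 Human primary bronchial epithelial cells were exposed to chemical for 24 h, then PAI-1 was quantified by ELISA. Activity was fitted bidirectionally relative to the DMSO negative control baseline.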

[19] = read-out: urokinase plasminogen activator (uPA), PLAU (gene 5328); test: BSK_BE3C_uPA: BioMAP Diversity Plus: BE3C Assay for urokinase plasminogen activator (uPA) Biomarker Activity (AID 2283038); conditions: primary human bronchial epithelial cells; actives raise or lower the signal
Procedure, shortened: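 Primary human bronchial epithelial cells, uPA measured by ELISA 24 h after dosing. Bidirectional change relative to DMSO; cytotoxicity checked in parallel cultures by sulforhodamine B total-protein staining.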

[20] = read-out: Urokinase-type plasminogen activator receptor (uPAR), PLAUR (gene 5329); test: BSK_BE3C_uPAR: BioMAP Diversity Plus: BE3C Assay for Urokinase-type plasminogen activator receptor (uPAR) Biomarker Activity (AID 2283039); conditions: primary human bronchial epithelial cells; actives raise or lower the signal
Procedure, shortened: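 Primary human bronchial epithelial cells were dosed with chemical and harvested 24 h later; uPAR was quantified by ELISA. Activity was fitted bidirectionally against DMSO as negative control and baseline.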

Measured: AC50

Cc1cc(CCN2CCN(c3nsc4ccccc34)CC2)cc2c1NC(=O)CC2(C)C
active: [1] 33.1 µM | [2] 35.8 µM | [4] 26.5 µM | [5] 31.2 µM | [6] 16.3 µM | [7] 16.5 µM | [8] 20 µM | [9] 32.4 µM | [10] 4.31 µM | [11] 4.39 µM | [13] 28.9 µM | [14] 22.3 µM | [15] 30.4 µM | [16] 34.4 µM | [17] 27.2 µM | [18] 32.6 µM | [19] 31.3 µM | [20] 31.2 µM
inactive: [3] | [12]

c1ccc2cc3c(ccc4ccccc43)cc2c1
active: [5] 1.42 µM | [6] 9.8 µM | [18] 3.97 µM
inactive: all other assays above

CC[C@H](C)[C@@H](C(=O)O)n1sc2ccccc2c1=O
inactive: all assays above

CCc1ccc(CCOc2ccc(CC3SC(=O)NC3=O)cc2)nc1 (stereo unspecified)
inactive: all assays above

CCCOc1sc(C(=O)N2CCC(c3cc(CN)ccc3F)CC2)c(C)c1Br
active: [1] 8.8 µM | [2] 11.1 µM | [4] 5 µM | [5] 11.1 µM | [6] 8.81 µM | [7] 6.2 µM | [8] 5.82 µM | [9] 4.93 µM | [10] 4.5 µM | [11] 6.64 µM | [12] 4.78 µM | [13] 7.9 µM | [14] 8.01 µM | [15] 9.51 µM | [16] 10.2 µM | [17] 6.71 µM | [18] 9.91 µM | [19] 5.88 µM | [20] 7.36 µM
inactive: [3]

OCCC(F)(F)C(F)(F)C(F)(F)C(F)(F)C(F)(F)C(F)(F)F
active: [1] 45.7 µM | [2] 44.8 µM and 45.3 µM | [4] 57.7 µM | [7] 46.8 µM | [12] 7.51 µM
inactive: [1] | [2] | [4] | [5] | [6] | [7] | [8] | [9] | [10] | [11] | [12] | [13] | [14] | [15] | [16] | [17] | [18] | [19] | [20]

OCCC(F)(F)C(F)(F)C(F)(F)C(F)(F)C(F)(F)C(F)(F)C(F)(F)C(F)(F)F
active: [1] 48.2 µM | [2] 48.6 µM | [3] 100 µM | [4] 29.1 µM and 19 µM | [5] 48 µM | [7] 14.5 µM and 13.5 µM | [8] 18.2 µM and 15.6 µM | [9] 22.8 µM and 20 µM | [11] 39.7 µM and 27.8 µM | [12] 47.9 µM and 20.6 µM | [13] 18.3 µM and 24.1 µM | [14] 41.3 µM and 22.7 µM | [15] 12.7 µM and 17.9 µM | [16] 33.5 µM and 28.7 µM | [18] 16.7 µM and 24.8 µM | [19] 27.9 µM and 27.7 µM | [20] 20.9 µM and 22.9 µM
inactive: [1] | [2] | [3] | [4] | [5] | [6] | [7] | [8] | [9] | [10] | [11] | [12] | [13] | [14] | [15] | [16] | [17] | [18] | [19] | [20]

OC1CCCCC1
inactive: all assays above

CCCCCCCCCCCCc1ccccc1S(=O)(=O)O
active: [5] 28.8 µM | [6] 39 µM | [9] 7.1 µM | [13] 8.12 µM | [15] 6.21 µM | [16] 30.1 µM | [17] 8.96 µM | [18] 8.94 µM | [19] 13.9 µM | [20] 14.2 µM
inactive: all other assays above

CC(O)CO (stereo unspecified)
inactive: all assays above
